High-throughput results: PubChem, National Center for Advancing Translational Sciences (NCATS)
Rows were chosen to be rich in hits. Some 0.35% of all compounds tested hit in one or more screens of this group.
A-T KAP1 phos – potential ataxia-telangiectasia treatments restoring KAP-1 phosphorylation | F2112 A-T fibroblasts, KAP-1 phosphorylation AlphaLISA; neocarzinostatin DNA damage 30 min before lysis | Potency, µM (series often up to 57.5 µM), for inactives: at the highest dose activation, most hits filed as activators | 320,000 tested, 0.19% active; note: potency is the fitted concentration of half-maximal effect; % of control where 0% means no effect; nearly all actives have a fitted effect of over 45% in size
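ATM-like activity read as KAP-1 phosphorylation via AlphaLISA donor/acceptor antibody pairs after lysis and 6 hr at 25C. Cells were ATM-null patient fibroblasts (F2112, hTERT), dosed 60 min, then exposed to the DSB inducer NCS for 30 min.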
Apoferritin bind – candidate novel general anesthetic via apoferritin binding. P02791. apoferritin/1-aminoanthracene competitive binding, fluorescence. Potency, µM (titrated, usually from 77.5 µM), for the others: at the highest dose activity change, negative = displacement, usual class: inhibitors. 350,000 tested, 0.074% active. AID 485281; note: potency is the fitted concentration of half-maximal effect; % is set by controls: 0 for no effect and ±100 for the full control effect; nearly all actives have a fitted effect of over 20% in size
Target sequence (P02791 2-175 limits assumed): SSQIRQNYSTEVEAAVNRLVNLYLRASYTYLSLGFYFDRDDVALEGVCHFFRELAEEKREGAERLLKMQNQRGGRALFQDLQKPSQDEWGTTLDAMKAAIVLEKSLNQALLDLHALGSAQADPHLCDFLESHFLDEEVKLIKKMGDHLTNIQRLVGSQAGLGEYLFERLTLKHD
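Horse-spleen apoferritin (10 uM) in 50% saturated 1-aminoanthracene in PBS was incubated 10 min at room temperature with compound. Fluorescence (ex 380, em 535 nm) was normalized to free and bound 1-AMA, with concentration-response fitted by a four-parameter Hill equation.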
LDHA block – inhibitors of human lactate dehydrogenase A | P00338 | purified LDHA, NADH/diaphorase-resazurin fluorescence; stronger effect = lower value | activity change, % (values are at about 110 or 230 µM) | 480,000 tested, 0.15% active | AID 1347041; in the data active = activity change below about -30%; inconclusive = mostly about -25% to -30%;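 note: plate controls were DMSO wells for no effect and wells without enzyme for full effect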
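Human LDH5 (2 nM) was incubated with 0.06 mM NADH and 0.2 mM pyruvate for 5 min at room temperature in Tris pH 7.4. Remaining NADH was coupled through diaphorase/resazurin, and resorufin fluorescence was read at 0 and 20 min.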
RGS4 inhibitor – inhibitors of human regulator of G protein signaling 4 | P49798 | Transcreener GDP fluorescence polarization, RGS4-accelerated GTP hydrolysis | Potency, µM (highest dose often 114 µM), for the others: at the top dose activity change, negative = inhibition, hits mostly inhibitors | 390,000 tested, 0.039% active; note: potency is the fitted concentration of half-maximal effect; % is set by controls: 0 for no effect and ±100 for the full control effect; nearly all actives have a fitted effect of over 75% in size
Target sequence (P49798 whole entry, looked up): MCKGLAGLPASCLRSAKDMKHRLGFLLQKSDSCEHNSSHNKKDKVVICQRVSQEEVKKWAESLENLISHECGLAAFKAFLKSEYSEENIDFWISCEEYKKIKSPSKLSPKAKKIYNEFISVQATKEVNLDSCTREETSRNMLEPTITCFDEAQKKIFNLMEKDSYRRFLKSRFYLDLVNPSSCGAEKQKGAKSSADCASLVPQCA
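MLSMR compounds (23 nl, pin-transferred) preincubated 10 min at room temperature with a 500nM (2x) first reagent, then RGS4 at 900nM (2x) plus Transcreener GDP mix added; fluorescence polarization (620/688 nm) read before and after 90 min at 30 °C.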
* hit, by the source's call; ? = inconclusive; / = not tested or not shown; ! = repeats disagree; [ ] = dose if it differs, or a comment. Unless noted, calls come from the whole dose curve; as a rule, active = well fitted curve in the direction sought with a large enough effect; inconclusive = small, poorly fitted or top-dose-only effect, or another doubt; inactive = no such curve, though single readings can be large; an effect the other way counts as inactive or inconclusive.

SMILES	A-T KAP1 phos	Apoferritin bind	LDHA block	RGS4 inhibitor
NCC1CCN(CCc2ccc(F)cc2)CC1	/	/	7	/
O=C(NCCc1cccs1)C1CC(c2cccc(F)c2)=NO1 (stereo not drawn)	40µM*	-16%	-7	7%
CC1(C)C2CCC(C2)C1(C)NC(=O)CN1CCN(Cc2ccccc2)CC1 (stereo not drawn)	3%	-15%	-40*	-11%
O=C(O)c1cnc(-c2ccccc2)nc1Sc1ccccc1Cl	-5%	-6%	-31*	-17%
CCC(=O)Nc1ccc(NC(=O)c2oc3ccccc3c2C)cc1	4%	43%	-9	-1%
Cc1ccc(C(CNC(=O)c2ccc(NC(=O)OC(C)(C)C)cc2)N2CCOCC2)o1 (stereo not drawn)	/	/	-34*	/
CCCCCCc1cc2cc(-c3nnc(-c4ccccc4O)o3)c(=O)oc2cc1O	14%	-13%	1	-9%
CCOc1cc(C(=O)Nc2ccc3sc(NC(=O)C(C)C)nc3c2)cc(OCC)c1OCC	/	/	-1	/
O=C(COC(=O)C12CC3CC(CC(C3)C1)C2)Nc1ccc([N+](=O)[O-])cc1Br	6%	-6%	0	17%
CC(CCC(C)[n+]1cccc(Br)c1)[n+]1cccc(Br)c1 (stereo not drawn)	/	/	-31*	/
COc1ccc2nc3c(cc2c1)c(NC(=O)C1CCCO1)nn3CC(C)C (stereo not drawn)	35µM*	330%	2	0%
COc1ccc2c(c1)[nH]c1c(=O)n(CCN3CCCC3)cnc12	1%	-9%	-3	-34%
c1coc(CN2CNc3nc4ccccc4n3C2)c1	10µM*	0%	2	-16%
Fc1ccc(CN2CC[C@H]3C=CCc4cccc(c43)C2)cc1	?	/	1	-21%
CC(=O)Oc1ccc2cc(-c3ccccc3)c(=O)oc2c1	0%	204%	-31*!	-11%
Oc1ccccc1C1=NN(c2ccccc2)C(c2ccc(F)cc2)C1 (stereo not drawn)	11%	522%	0	-2%
O=C(O)COc1ccccc1-c1nc(-c2ccccc2)c(-c2ccccc2)[nH]1	11%	1%	-43*	14%
COc1cc(Cl)c(C)cc1NC(=O)CSc1ncc(S(=O)(=O)c2ccc(C(C)(C)C)cc2)c(=O)[nH]1	/	?	-39*	-50%
COc1ccccc1N(CCC#N)C(=O)Cn1nc(C(=O)O)c2ccccc2c1=O	/	/	-5	/
Nc1ccc(-c2nc3ccc(-c4nc5ccc(N)cc5[nH]4)cc3[nH]2)cc1	/	57%	-2	27µM*
COc1ccc(N2C(=O)C(C)CS2(=O)=O)cc1S(=O)(=O)Nc1ccc(Cl)cc1 (stereo not drawn)	/	/	-3	/
CCOc1ccc2oc(=O)cc(CN3CCN(c4ccccc4)CC3)c2c1	/	-8%	-30*!	31%
COc1ccc(C2CC(c3cccs3)=NN2c2ccc(C=O)cc2)cc1 (stereo not drawn)	25µM*	168%	-7	4%
CC(=O)Nc1ccc(C2=NN(c3ccccc3)C(c3ccccc3)C2)cc1 (stereo not drawn)	22µM*	45%	-2	-44%[56.9 µM]
O=C(CSc1nnc(C2CC2)n1C1CC1)c1c[nH]c(C(=O)N2CCCC2)c1	/	/	-32*	/
SMILES	A-T KAP1 phos	Apoferritin bind	LDHA block	RGS4 inhibitor
CCCOc1ccc(-c2nnn(CC(=O)N3CCCC(C)C3)n2)cc1 (stereo not drawn)	40µM*	5%	-1	59%
O=C1CN(CC(=O)N2CCCCC2)c2ccccc2O1	7%	-21%	32	-12%
COc1ccc2sc(-c3ccc(N(C)C)cc3)c(C#Cc3cncn3C)c2c1	32µM*	/	3	-11%
N#C/C(=C\c1ccc([N+](=O)[O-])o1)C(=O)NC1CCCCC1	/	/	-2	/
CCc1nnc(CN2CCC(c3nc4ccccc4s3)CC2)o1	/	/	-36*	/
Cc1nc(C(=O)NCCC(C)C)sc1C1(C)CC(c2ccccc2)=NO1 (stereo not drawn)	40µM*	-13%	-3	3%
CCCCCCSc1cc(-c2nc3cc(C)ccn3c2NC2CCCCC2)ccc1OC	15%	/	5	2%
CCC(=O)NC12CC3CC(CC(C3)C1)C2	/	/	-2	/
CCCCCCCCCS(=O)(=O)N/N=C/c1cccc([N+](=O)[O-])c1	0%	7.1µM*	2	-11%
Cc1cc(Nc2cccc(C(F)(F)F)c2)nc(NCc2ccccc2)n1	/	/	1	/
O=C(c1ccccc1)N1CC=C(c2c[nH]c3ccccc23)CC1	/	/	12	/
COc1cc(/C=C2\CCOC2=O)cc(OC)c1OC	1µM*	7%	1	2%
O=C(O)c1ccc(-c2ccccc2)o1	/	/	-1	/
CC(C)c1ccc(Nc2ccc3cc(S(=O)(=O)N4CCCC4)ccc3n2)cc1	/	/	7	/
COc1ccccc1C(=O)N1CCN(Cc2cccnc2)CC1	2%	-1%	-33*	4%
Cc1ccc(NC(=O)CS(=O)CC(=O)Nc2ccc(N3CCOCC3)cc2)cc1Cl (stereo not drawn)	17%	?	-31*	7%[56.9 µM]
COc1cc(/C=C2\SC(=O)N(CC(=O)Nc3cccc(C)c3)C2=O)cc([N+](=O)[O-])c1O	-5%	-4%	-5	?
CCc1cc(=O)oc2cc(OC(C)C(=O)Nc3ccccc3F)ccc12 (stereo not drawn)	/	/	-13	/
Fc1ccc(C2CC(c3cccs3)=NN2c2ccccc2)cc1 (stereo not drawn)	32µM*	130%	-5	24%
O=C1NCCN1C(=O)C12CC3CC(CC(C3)C1)C2	1%	14µM*	-4	12%
CCCCCCCC(=O)OC[C@H](CO)OC(=O)CCCCCCC	/	-13%	/	?
CCCCCCSc1ccc(-c2nc3ccccn3c2NCCCC)cc1	40µM*	/	-2	31%
COC(=O)c1ccoc1COC(=O)CCc1ccc(-c2ccccc2)o1	/	/	-6	/
O=C(O)C/C(=C/c1csc(-c2ccc(F)cc2)n1)c1nc2ccccc2s1	/	/	-4	/
COc1ccc(NC(=O)c2c(NC(=O)CCC(=O)O)sc3c2CCC(C(C)(C)C)C3)cc1 (stereo not drawn)	/	/	-30*	/
SMILES	A-T KAP1 phos	Apoferritin bind	LDHA block	RGS4 inhibitor
CC(C)c1ccc(NC(=O)C(c2ccccc2)N2CC(=O)Nc3ccccc32)cc1 (stereo not drawn)	35µM*	-9%	3	-29%
O=C1NC2=C(C(=O)CCC2)C(c2ccc3ncccc3c2)N1 (stereo not drawn)	2%	4%	-4	-9%
S=C(Nc1ccccc1)Nc1nccs1	5%	-16%	-2	11µM*!
N#Cc1cc([N+](=O)[O-])ccc1NC(=O)COC(=O)C12CC3CC(CC(C3)C1)C2	2%	35µM*	/	/
C=CCn1c2ccccc2c(=O)c2cc(C#CC[C@@H](C)O)ccc21	20µM*	/	-3	-4%
CCOc1ccccc1OCCOCCN1CCN(Cc2ccccc2)CC1	0%	-6%	-31*	-18%
COc1ccc(NC(=O)CN(C)CC(=O)Nc2ccccc2SC)cc1	1%	-14%	-35*	2%
N#Cc1c(SCCN2CCOCC2)nc(N2CCCCC2)c2c1CCCC2	/	/	-9	/
Cc1nc2sc(C(N)=O)c(N)c2c2c1CCCC2	8.9µM*	29%	-7	-11%
